Source: a collection of fitness landscapes (doi:10.1038/s41467-024-54723-y)
Whole data set: some 18,000 sequences, median “TetR repression strength (sort-seq, GFP reporter)” near 0.23, cut for the highest 2% near 0.68. The full list was thinned out, with the highest values kept by preference.

These sequences were tested against TetR (class B, Tn10) (UniProt P04483) (assay: TetR repression strength (sort-seq, GFP reporter) (relative to tetO2 = 1); higher = stronger repression). Settings: E. coli.
TetR (class B, Tn10), sequence (P04483 whole entry): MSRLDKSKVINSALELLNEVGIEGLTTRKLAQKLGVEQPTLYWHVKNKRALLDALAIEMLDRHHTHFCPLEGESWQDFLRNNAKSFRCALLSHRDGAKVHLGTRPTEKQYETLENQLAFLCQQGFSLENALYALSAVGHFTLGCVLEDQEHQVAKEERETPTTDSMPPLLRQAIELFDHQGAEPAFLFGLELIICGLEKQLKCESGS
Method in brief: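 Repression strength is the top bin index plus one minus the read-weighted mean bin, relative to the unaltered operator's value. A low-copy library in E. coli SIG10-MAX randomized eight operator positions between a constitutive promoter and sfGFP, with TetR expressed constitutively; cells grew 5 h at 37 °C in LB with 50 µg/mL chloramphenicol and 10^6 were FACS-sorted into 13 bins that were each Illumina-sequenced. Three independent transformations were averaged, keeping only members with ≥30 reads in all replicates and CV ≤0.5.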
TCCCAAGTAGTCACGGAGA showed a TetR repression strength of 0.295.
Sequence TCCCAGTAAGTGGGGGAGA has a TetR repression strength of 0.196.
TCCCTATGAGTGAGCGAGA gave a TetR repression strength of 0.278.
TCCCGATGAGTGCTCGAGA gave a TetR repression strength of 0.361.
With TCCCTAAGAGTACTGGAGA the TetR repression strength was 0.401.
Work on TCCCGGGTAGTCGAGGAGA yielded a TetR repression strength of 0.313.
Sequence TCCCGGAAAGTAGCAGAGA has a TetR repression strength of 0.0718.
TCCCCGGCAGTCTGCGAGA showed a TetR repression strength of 0.266.
TCCCGCTCAGTACGCGAGA gave a TetR repression strength of 0.104.
TCCCGAGCAGTGATCGAGA showed a TetR repression strength of 0.708.
Sequence TCCCTTAAAGTGATCGAGA has a TetR repression strength of 0.207.
In the case of TCCCGCTTAGTTAGGGAGA, the TetR repression strength is reported as 1.02.
TCCCACATAGTCTTTGAGA was tested, and the TetR repression strength was 0.244.
TCCCTTTGAGTGGACGAGA was tested, and the TetR repression strength was 0.246.
Work on TCCCTCTGAGTGCTCGAGA yielded a TetR repression strength of 0.315.
Work on TCCCGAGGAGTTGGCGAGA yielded a TetR repression strength of 0.14.
TCCCATGGAGTTCGAGAGA gave a TetR repression strength of 0.0732.
Sequence TCCCGCGAAGTTGGTGAGA has a TetR repression strength of 0.202.
TCCCGACAAGTGCAGGAGA was tested, and the TetR repression strength was 0.684.
For TCCCGTCGAGTGTCAGAGA, the TetR repression strength was 0.263.
TCCCTTTTAGTGATAGAGA was tested, and the TetR repression strength was 0.512.
Work on TCCCGGTAAGTGGGTGAGA yielded a TetR repression strength of 0.141.
Sequence TCCCTTGTAGTGAATGAGA has a TetR repression strength of 0.277.
Sequence TCCCTTTCAGTGATTGAGA has a TetR repression strength of 0.713.
For TCCCCTGTAGTCGTAGAGA, the TetR repression strength was 0.344.
TCCCGGGGAGTAGCTGAGA was tested, and the TetR repression strength was 0.709.
For TCCCTAAAAGTGGAAGAGA, the TetR repression strength was 0.104.
In the case of TCCCGTCAAGTAATAGAGA, the TetR repression strength is reported as 0.331.
TCCCCGTCAGTGATAGAGA was tested, and the TetR repression strength was 0.35.
For TCCCATAAAGTTCAAGAGA, the TetR repression strength was 0.224.
Work on TCCCGCCCAGTAGGGGAGA yielded a TetR repression strength of 0.163.
With TCCCACCCAGTAGTGGAGA the TetR repression strength was 0.211.
With TCCCTACAAGTGGATGAGA the TetR repression strength was 0.221.
TCCCCCCTAGTGGACGAGA gave a TetR repression strength of 0.178.
TCCCGGTTAGTTGAGGAGA showed a TetR repression strength of 0.12.
For TCCCGAACAGTGGGAGAGA, the TetR repression strength was 0.231.
Work on TCCCTCCGAGTCATCGAGA yielded a TetR repression strength of 0.264.
TCCCGGAAAGTGACCGAGA showed a TetR repression strength of 0.203.
For TCCCGATGAGTTAGAGAGA, the TetR repression strength was 0.749.
Sequence TCCCGTTGAGTATATGAGA has a TetR repression strength of 0.229.
TCCCTATTAGTCCCAGAGA showed a TetR repression strength of 0.32.
With TCCCGTAGAGTCTCAGAGA the TetR repression strength was 0.257.
For TCCCAATCAGTGATAGAGA, the TetR repression strength was 0.785.
Sequence TCCCGCCGAGTCGAGGAGA has a TetR repression strength of 0.36.
With TCCCGCGAAGTAAGCGAGA the TetR repression strength was 0.151.
In the case of TCCCTATCAGTGCGTGAGA, the TetR repression strength is reported as 0.546.
Sequence TCCCTGGTAGTACGAGAGA has a TetR repression strength of 0.219.
In the case of TCCCTACAAGTGTTTGAGA, the TetR repression strength is reported as 0.295.
In the case of TCCCAGCAAGTGAGTGAGA, the TetR repression strength is reported as 0.201.
Work on TCCCCACTAGTGGCGGAGA yielded a TetR repression strength of 0.514.
For TCCCTTAAAGTGCTCGAGA, the TetR repression strength was 0.747.
Work on TCCCTTTAAGTAATAGAGA yielded a TetR repression strength of 0.44.
With TCCCGATCAGTTATAGAGA the TetR repression strength was 0.579.
TCCCGTCTAGTGTGTGAGA gave a TetR repression strength of 0.237.
TCCCCAGAAGTCGTTGAGA was tested, and the TetR repression strength was 0.061.
In the case of TCCCACCCAGTATCAGAGA, the TetR repression strength is reported as 0.2.
Work on TCCCATAAAGTGCTCGAGA yielded a TetR repression strength of 0.225.
In the case of TCCCCTAGAGTGGGGGAGA, the TetR repression strength is reported as 0.195.
Sequence TCCCGTGGAGTGTTGGAGA has a TetR repression strength of 0.325.
Sequence TCCCGACAAGTTATCGAGA has a TetR repression strength of 0.226.
TCCCTATCAGTGTTTGAGA showed a TetR repression strength of 0.767.
With TCCCGGTAAGTGGCTGAGA the TetR repression strength was 1.11.
TCCCGTCTAGTCTTTGAGA gave a TetR repression strength of 0.366.
Work on TCCCTCAGAGTTCCAGAGA yielded a TetR repression strength of 0.313.
With TCCCACCAAGTGTTCGAGA the TetR repression strength was 0.311.
Sequence TCCCTATGAGTGCTAGAGA has a TetR repression strength of 0.452.
TCCCGTCTAGTTCTGGAGA showed a TetR repression strength of 0.687.
For TCCCTAGCAGTGATAGAGA, the TetR repression strength was 0.858.
Work on TCCCTATCAGTCATTGAGA yielded a TetR repression strength of 0.708.
TCCCTGGGAGTTATAGAGA gave a TetR repression strength of 0.354.
TCCCTCTAAGTTGATGAGA was tested, and the TetR repression strength was 0.795.
TCCCTATGAGTGGTAGAGA showed a TetR repression strength of 0.288.
TCCCTATGAGTGTGAGAGA gave a TetR repression strength of 0.252.
TCCCGACTAGTCAGGGAGA gave a TetR repression strength of 0.515.
TCCCAGCGAGTGACCGAGA showed a TetR repression strength of 0.694.
TCCCTAACAGTAATAGAGA gave a TetR repression strength of 0.569.
In the case of TCCCTATCAGTTACTGAGA, the TetR repression strength is reported as 0.698.
With TCCCTTTGAGTGAATGAGA the TetR repression strength was 0.472.
TCCCCTCCAGTTCTGGAGA gave a TetR repression strength of 0.342.
Sequence TCCCATTTAGTCGGAGAGA has a TetR repression strength of 0.231.
TCCCACACAGTCGGAGAGA gave a TetR repression strength of 0.333.
In the case of TCCCCGGGAGTCCACGAGA, the TetR repression strength is reported as 0.252.
With TCCCGGTAAGTAGGAGAGA the TetR repression strength was 0.229.
TCCCGTAGAGTAATGGAGA showed a TetR repression strength of 0.344.
In the case of TCCCTTTCAGTGTTAGAGA, the TetR repression strength is reported as 0.459.
TCCCCATAAGTACAAGAGA was tested, and the TetR repression strength was 0.446.
TCCCCGCGAGTTGTAGAGA was tested, and the TetR repression strength was 0.0957.
TCCCCAGCAGTGCTTGAGA showed a TetR repression strength of 0.311.
For TCCCGTCTAGTTCTAGAGA, the TetR repression strength was 0.36.
TCCCACTCAGTGCATGAGA was tested, and the TetR repression strength was 0.218.
Sequence TCCCTAGCAGTCTTCGAGA has a TetR repression strength of 0.495.
TCCCAAATAGTCGTGGAGA was tested, and the TetR repression strength was 0.415.
TCCCACCCAGTGGTAGAGA gave a TetR repression strength of 0.357.
Sequence TCCCTCTCAGTAATAGAGA has a TetR repression strength of 0.686.
TCCCACTGAGTGATAGAGA gave a TetR repression strength of 0.551.
Work on TCCCTTTCAGTTAAGGAGA yielded a TetR repression strength of 0.196.
TCCCGCAGAGTATGTGAGA was tested, and the TetR repression strength was 0.171.
TCCCCGTCAGTGCGGGAGA showed a TetR repression strength of 0.0283.
TCCCTATGAGTAGTGGAGA was tested, and the TetR repression strength was 0.707.
TCCCCTAAAGTGCGCGAGA gave a TetR repression strength of 0.266.
Work on TCCCCATTAGTGTACGAGA yielded a TetR repression strength of 0.425.
Work on TCCCACCCAGTCAATGAGA yielded a TetR repression strength of 0.783.
Sequence TCCCGTCGAGTTTGTGAGA has a TetR repression strength of 0.772.
